D1 potentiator = potentiators of human D1 dopamine receptor | HEK293 TREx D1 cells, calcium flux, dopamine EC20 potentiation | potentiation, % at 10 µM | actives 0.036% (n = 360,000) | AID 504651; in the data active = potentiation above about 30%; also: 0% is about no effect
Target sequence (P21728 whole entry, looked up): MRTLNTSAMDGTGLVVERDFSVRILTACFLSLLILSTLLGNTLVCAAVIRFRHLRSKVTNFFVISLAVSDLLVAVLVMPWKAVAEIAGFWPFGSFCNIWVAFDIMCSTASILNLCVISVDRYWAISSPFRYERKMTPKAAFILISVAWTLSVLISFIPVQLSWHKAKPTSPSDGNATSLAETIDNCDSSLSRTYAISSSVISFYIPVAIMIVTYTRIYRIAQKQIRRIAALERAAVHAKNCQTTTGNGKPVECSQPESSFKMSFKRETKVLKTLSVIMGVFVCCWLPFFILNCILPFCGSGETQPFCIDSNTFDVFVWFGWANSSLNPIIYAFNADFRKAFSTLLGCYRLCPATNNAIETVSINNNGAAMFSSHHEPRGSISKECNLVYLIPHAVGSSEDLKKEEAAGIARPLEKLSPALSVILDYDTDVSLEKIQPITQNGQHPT
TRHR PAM = TRH receptor (human) allosteric enhancement; AID 493056; enhancement, % at 2 µM; TRHR cells, fluo-8 calcium fluorescence, EC20 TRH enhancement; P34981; actives 0.66% (n = 360,000); in the data active = enhancement above about 30%; also: 0% is about no effect
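Enhancer read-out: after compound pinning and an initial kinetic agonist-mode read, an EC20 of TRH (10 nM final) was injected and fluo-8 calcium signal (Ex 480/Em 530) followed at 1 s/cycle for 100 cycles in TRHR-expressing cells.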
TRHR ag = activates the human TRH receptor; activation, % at 2 µM; actives 0.18% (n = 360,000); TRHR cells, calcium flux fluo-8, FDSS agonist mode; P34981; also: 0% is about no effect
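Steps: seed TRHR cells overnight; add fluo-8 no-wash Ca dye, RT 30 min–1.5 h; record 10 s baseline; pin-transfer compounds; monitor fluorescence 1 cycle/s for the agonist window. Calcium increases flag candidate agonists.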
D1 ag = agonists of human D1 dopamine receptor | AID 504660 | actives 1% (n = 360,000) | HEK293 T-REx D1 cells, calcium flux, agonist mode | activation, % at 2 µM | P21728; also: 0% is about no effect
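Inducible HEK293 T-REx D1 cells, force-coupled to calcium signalling, were plated at 4000 cells/well with tetracycline and held overnight at 30 C. After no-wash calcium dye loading, compound-evoked calcium rise over 180 s flagged agonists.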
GRP78 ERSR act = ER stress response induction in glioma; U87-MG GRP78 promoter luciferase reporter, 16 h; Potency, µM, without a hit: at the top dose activation, usual class: activators; actives 0.02% (n = 420,000); AID 602332; active = well fitted activation curve with a large enough effect; also: potency is read from the fitted curve at half-maximal effect; series mostly up to about 76 µM; % of control where 0% means no effect; nearly all actives have a fitted effect of over 35% in size
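Stably transfected U87-MG glioma cells carrying a GRP78-based luciferase sensor; 16 h compound incubation. Luminescence end-point read 10 min after Bright-Glo addition at room temperature.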
D1 antagonist = human D1 dopamine receptor antagonism; actives 3.2% (n = 360,000); activity change, negative = inhibition, % at 10 µM; P21728; HEK293 TREx D1 cells, calcium flux, dopamine EC80; stronger effect = lower value; AID 504652; in the data active = activity change below about -30%; also: % is scaled to controls: 0 for no effect and ±100 for the full control effect
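Kinetic fluorescence of a calcium dye serves as the read-out. D1-expressing Hek293 Trex cells, induced overnight at 30 C, are exposed to compound for 180 s before an EC80 dopamine addition, then read 180 s further.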
* = called active by the depositor; . = no result shown. Only some compounds are listed: those with a hit (about 4% of all), similar ones and a draw of the others. Rule as the data show it, unless noted: active = activation above about 30%; inactive = the rest.

SMILES	D1 potentiator	TRHR PAM	TRHR ag	D1 ag	GRP78 ERSR act	D1 antagonist
COC(=O)CCCCCCCCCCN1CCCCC1	0	-2	1	10	-4%	0
O=C1OC(CCl)CN1Cc1c(Cl)cccc1Cl (stereo unspecified)	.	.	.	.	-5%	.
O=C(NCCCN1CCN(c2ccccc2F)CC1)C1COc2ccccc2C1 (stereo unspecified)	-4	-1	0	6	-2%	-34*
Cn1c(=O)c(=O)n(C)c2cc(S(=O)(=O)CCC(=O)Nc3ccc(F)cc3)ccc21	1	1	0	0	-2%	19
CNc1nc(-c2ccc3c(c2)CCN3C(=O)c2ccc(F)cc2)cs1	-10	-2	0	9	4%	-38*
Cc1ccc(C)c(S(=O)(=O)c2cn(C)c3cc(N4CCCCC4C)c(F)cc3c2=O)c1 (stereo unspecified)	2	37*	0	3	-1%	11
CN(CC(=O)Nc1ccc(S(=O)(=O)N2CCCC2)cc1)Cc1ccc(Cl)cc1	2	-5	0	1	-7%	-6
CCCCOc1ccc(C(=O)NCCS(=O)(=O)N2CCN(c3ccc(F)cc3)CC2)cc1	4	-9	0	4	-4%	14
CC1(C(=O)Nc2ccc3c(c2)OCCO3)CCC(=O)N1C1CC1 (stereo unspecified)	.	.	.	.	-1%	.
O=C(CCCCn1c(=O)c2ccccc2n(CC(=O)NC2CCCC2)c1=O)NC1CCCC1	-1	-1	1	0	-5%	-39*
O=C(NCC1Cc2cccc(-c3cnccn3)c2O1)c1ccc(F)c(Cl)c1 (stereo unspecified)	.	.	.	.	-3%	.
CC(=O)Nc1ccc(OCC(O)Cn2cccn2)cc1 (stereo unspecified)	3	-7	0	1	-4%	-35*
OCc1nc2ccccc2n1CCCCOc1ccccc1	.	.	.	.	0%	.
Cc1cc2c(C)nc(-c3ccccc3)nc2o1	-6	0	0	0	7%	-50*
Cc1cccc2c1-c1sc(C(=O)NCCCN3CCCC(C)C3)cc1CO2 (stereo unspecified)	-19	0	1	19	-6%	-51*
Cc1csc(SCC(=O)N2CCN(S(=O)(=O)c3ccccc3)CC2)n1	6	12	0	2	-2%	-13
Cc1ccc(N2CCN(c3nc4ccc(C)cc4n4nnnc34)CC2)c(C)c1	1	7	0	-1	-3%	2
Cc1ccccc1NC(=O)c1cccc(N2C(=O)C3CCCCC3C2=O)c1 (stereo unspecified)	1	3	-2	11	-2%	-30*
COc1ccc(CN2C3CCCC2CC(NC(=O)/C=C/c2ccccc2)C3)cc1 (stereo unspecified)	-4	-1	-1	77*	-2%	-51*
N#C/C(=C1/SC[C@@H](c2ccc(Cl)cc2Cl)S1)n1ccnc1	.	.	.	.	-4%	.
O=C(Cn1cnc2nc3c(cc2c1=O)CCCC3)N1CCN(c2ccccc2)CC1	-1	32*	0	1	-3%	1
CCOc1ccc(Cl)cc1CNCCCSc1ncccn1	-4	6	-1	10	-3%	-3
Cc1ccc(OCCCCn2c(CO)nc3ccccc32)cc1	-8	5	0	14	0%	-37*
O=S(=O)(NCc1nc2cccnc2n1Cc1ccccc1Cl)c1ccc(F)c(Cl)c1	-1	-2	0	1	-1%	2
O=C(c1ccc([N+](=O)[O-])cc1)N1CCc2ccccc2C1	-6	3	0	1	1%	-7
O=C(NCc1ccc2c(c1)OCO2)c1ccc(CS(=O)(=O)c2cccc(C(F)(F)F)c2)o1	-4	-12	0	2	-6%	5
CCCc1cc2c(c(=O)o1)C(O)C1OC1C2=O (stereo unspecified)	.	.	.	.	-10%	.
COC(=O)[C@@H]1CCCN1Cc1ccc2c(c1)CN(Cc1coc3ccc(C)cc3c1=O)CCO2	.	.	.	.	-5%	.
CCCc1nc(SCC(=O)Nc2ccc(N3CCOCC3)cc2)c2ccccc2n1	-20	2	1	1	-4%	-36*
CC(C)(C)C1CCc2c(C(=O)NNC(=O)/C=C/C(=O)O)csc2C1 (stereo unspecified)	-5	-12	1	1	1%	-32*

Screens deposited in PubChem BioAssay by National Center for Advancing Translational Sciences (NCATS).
